Results as given in ChEMBL document CHEMBL3988442, “University of Dundee, Small-Polar-MMV Screening Library” (2021).
Screen size: about 48,000 compounds; about 13,000 (27%) showed an effect of 50% or more. Some of the results follow.

System: Wolbachia pipientis
Experiment: Anti-Wolbachia Cell-Based Screen
Format: functional
Set-up: scale not given: in the data most compounds retested in dose-response had high values
Details: 5 µM

Compound | Percent Effect [%]
CCc1nc(C2CCCN2Cc2nnc(CC)o2)no1 (stereo unspecified) | -8.839
COc1ccc(OCCN2CCOCS2(=O)=O)cc1 | -3.078
Cc1ccc(CN2Cc3nccn3CC(Cn3cncn3)C2)s1.O=C(O)C(F)(F)F (stereo unspecified) | 96.42
CCc1cc(N(C)Cc2[nH]nc3c2CCC3)nc(N2CCOCC2)n1 | 17.45
CN1CC(=O)N(c2cccc(F)c2)CC12CCN(Cc1ccsc1)C2.O=C(O)C(F)(F)F.O=C(O)C(F)(F)F (stereo unspecified) | 7.196
Fc1cnc(N2CCn3cc(CNc4ccccn4)nc3C2)nc1.O=C(O)C(F)(F)F.O=C(O)C(F)(F)F | -14.44
O=C(CN1CCCC1Cn1cncn1)NCCOc1cccc(F)c1 (stereo unspecified) | 0.2795
COc1cccc2c1CCN(C(=O)NCCc1nccn1C)C2 | 2.215
CN1CCN(Cc2ccccc2Oc2cncc(C(N)=O)n2)CC1 | 7.262
Cn1ccc(C(=O)N2CCCC(CNS(C)(=O)=O)C2)cc1=O (stereo unspecified) | -3.744
c1coc(-c2nnc(CN3CCCC3Cn3cncn3)o2)c1 (stereo unspecified) | 82.67
Cc1ccc(OCC(=O)NCC(F)(F)F)nc1 | -4.389
O=C(O)C(F)(F)F.O=C([C@H]1C[C@@H]2CCN(c3cccc(F)c3)C[C@H]2O1)N1CCCC1 | 111.1
Cc1ccnc(C2CN(Cc3cnn(-c4ccccc4C(=O)O)c3)C2)n1 | 148.5
CCn1ncnc1C(C)NC(=O)CC1CCN(C(C)C)CC1 (stereo unspecified) | -18.67
O=C(C1CC1)N1CC[C@H](c2nnc(-c3ccccc3F)o2)C1 | -4.544
NC(=O)c1c[nH]nc1NC(=O)c1cccc(Cl)c1 | 101.4
Cc1ccccc1N1CCN(C2CCCN(C(=O)CCC(C)C)C2)CC1 (stereo unspecified) | -1.858
OC[C@H]1CN(Cc2c(Cl)cncc2Cl)C[C@H]1CN1CCCCCC1 | -60.78
CCn1cnnc1C1CCN(C(=O)c2ccoc2C)CC1 | 104.9
CCc1cnc(N)nc1NCCC(=O)NC1CCCCC1 | 31.74
O=C(CCc1ccsc1)N1CCCC(n2cncn2)C1 (stereo unspecified) | 119.5
O=C(CCN1CCCC1c1ccccn1)N1CCc2ccccc2C1 (stereo unspecified) | 1

Compound | Percent Effect [%]
COc1ccc2c(c1)C(NCCc1ccccn1)CCCO2 (stereo unspecified) | 1.37
CN(C)S(=O)(=O)N1CCC(Oc2ccc(C#N)cc2)CC1 | -11.9
Cc1nc(-c2ccccc2)n(CC(=O)NC(C)C2CC2)n1 (stereo unspecified) | -16.22
CCCn1cnnc1CNC(=O)CC1C(=O)NCCN1CC(C)(C)C (stereo unspecified) | 2.919
Cc1noc(C)c1CN1CCN(c2ccnc(-c3ccccc3)n2)CC1 | 94.83
COc1cccc(S(=O)(=O)Cc2cc(C)on2)c1 | -2.252
CN(C)C(=O)c1cncnc1-c1ccc(CNC(=O)C2CC2)cc1 | 73.6
Cc1cc(CN2CCC(C3CCN(Cc4cccnc4)CC3)C2)[nH]n1 (stereo unspecified) | -58.7
O=C(NCc1ccc(N2CCCC2)nc1)N1CCc2sccc2C1 | -1.896
Cn1ccc(C(=O)NC2CCC23CCN(C(=O)c2cnccn2)CC3)c1 (stereo unspecified) | 13.19
CC(=O)Nc1ccc(CN2CCc3[nH]cnc3C2c2ccc(C)o2)cc1 (stereo unspecified) | -0.8872
CC(=O)N1CCOC[C@H](OCC(=O)N(C)C)C1 | -10.39
CNC(=O)[C@H]1C[C@@H]2CN(C(=O)c3ccoc3)C[C@@H]2N1S(C)(=O)=O | 83.29
CC(=O)N1CCC2(CCN(C(=O)c3ccc(C)c(C(F)(F)F)c3)CC2)C1 | 5.655
O=C(NCCNc1cc(-n2cccc2)ncn1)c1cccs1 | 19.24
O=C(c1ccc(C2CCCN2)s1)N1CC=CC1 (stereo unspecified) | 0.32
COc1ncc(Cl)c(NCc2ccc(C(=O)N(C)C)cc2)n1 | -9.459
Cc1noc(CN(Cc2ccc3c(c2)OCCO3)Cc2ccco2)n1 | -7.452
CC(C(=O)O)N1CC2(CCC1=O)CCN(C/C=C/c1ccccc1)CC2 (stereo unspecified) | -24.48
COc1ccc(CN2CCO[C@H]3CN(C4CCCC4)CC[C@H]3C2=O)cc1.O=C(O)C(F)(F)F | 4.442
CCc1n[nH]c(C2CN(C(=O)c3cnc(C)nc3CC)CCO2)n1 (stereo unspecified) | 106.1
COc1c(C(=O)NCC(C)Sc2ccccc2)c(C)nn1C (stereo unspecified) | -11.73
CC(C)Nc1ncnc2c1CCNCC2 | -5.966

Compound | Percent Effect [%]
COCCN1C(=O)[C@]2(CC[C@@H]3CN(C(=O)NC4CCCC4)C[C@@H]32)N=C1C | -7.65
CC(C)CCCNC(=O)Nc1ccc(Cl)c(C(N)=O)c1 | 118.7
Cn1cccc1C(=O)N1C[C@@H]2CCN(c3cccnc3)C[C@@H]2C1.O=C(O)C(F)(F)F | -18.75
CNC(=O)CN1CCC(NC(=O)C(C)Oc2ccccc2C#N)CC1 (stereo unspecified) | 0.1216
c1coc(-c2nc3c(c(NCc4n[nH]c5c4CCC5)n2)CCNCC3)c1 | -11.22
CNC(=O)CN(C(=O)c1ccccc1)[C@H]1C[C@H]2CCOC[C@H]2C1 | 119.3
O=C(O)C(F)(F)F.O=C(c1cnccn1)N1CCN2C[C@H](Oc3cccc(F)c3)C[C@H]2C1 | 8.036
Cc1nc(N)nc(C)c1Cc1nc(C2CC2)n[nH]1 | -31.49
CNC(=O)[C@@]12CCO[C@@H]1CCN(S(=O)(=O)c1ccccc1C)C2 | -56.15
O=C(NCC1CCN(CCc2ccccc2)C1)c1cc(Cl)c[nH]1 (stereo unspecified) | 98.65
CCCNCc1cn(C)nc1-c1cccnc1.Cl | 13.76
COc1cccc(CC2CN(C(=O)c3ccnn3C)CCO2)c1 (stereo unspecified) | 14.16
CCCNC(=O)CN1CCN(Cc2csc(C(C)(C)C)n2)CC1 | -11.65
CC(C)n1nc(CN2CCOCC2)c2c1CN(Cc1ccsc1)C2.O=C(O)C(F)(F)F.O=C(O)C(F)(F)F | -3.193
Cc1nnc([C@@]23CCO[C@@H]2CCN(Cc2nccs2)C3)o1 | 93.98
C=C(C)CN(CC)C(=O)c1cc(F)ccc1NS(C)(=O)=O | 23.28
Cc1nnc([C@@]23CCO[C@@H]2CCN(S(=O)(=O)c2ccccc2)C3)o1 | 90.56
O=C1CCCN1CCCN1CCCCC1Cn1cncn1 (stereo unspecified) | 3.397
O=C1OCCN1Cc1cc(C(F)(F)F)ccc1F | -10.76
O=C(c1cc[nH]n1)N1CC[C@@H]2CN(Cc3cccnc3)S(=O)(=O)[C@@H]2CC1 | -2.568
COc1cccc(CCNC(=O)NC(C)C)c1O | -0.2442
COCCOC[C@]1(CNC(=O)c2ccc(OC)cc2)C[C@@H](O)[C@@H](O)C1 | -0.4241
CCc1ccsc1C(=O)N1CCN(CC(N)=O)CC1 | 101.9

Compound | Percent Effect [%]
Cc1cc(CNCc2c(C)nn(C)c2N2CCOCC2)no1 | -8.986
c1ncn(CC2CCCN(Cc3noc(C4CC4)n3)C2)n1 (stereo unspecified) | 115
CC(=O)N1CCC(c2n[nH]c3nccnc23)CC1 | 120.8
Cc1cccc(CNC2CC(=O)N(CCc3cccc(Cl)c3)C2)n1 (stereo unspecified) | 115.9
Cc1ccc(CNC(=O)Nc2nnc(C(C)C)s2)n1C | -5.821
O=C(c1cccs1)N1CCC2(CC1)CCN(S(=O)(=O)C1CC1)CC2 | 97.11
Cc1ccc(NC2CCN(C(=O)CCc3ccccc3)CC2)nn1 | 109.9
O=C(c1ccc(Cl)c(Cl)c1)N1CCCCC1C1OCCO1 (stereo unspecified) | 4.358
COCCN(CCc1ccccc1)Cc1nc2c(cnn2C)c(=O)[nH]1 | 10.98
CC(=O)N[C@@H]1CN(C2CCN(c3ccccc3F)CC2)C[C@H]1C(C)C | 33.97
Cc1ncsc1CCN(C)C(=O)CN1CCCCCC1=O | -1.63
O=C(CN1C(=O)CCC1=O)N1CCOCC1 | -0.7877
COc1ccc(C(C)NC(=O)Nc2nnc(C)s2)cc1OC (stereo unspecified) | 6.701
COCCC1(CO)CCCN(Cc2ccc(C(F)(F)F)cc2)C1 (stereo unspecified) | -12.26
O=C(Cc1cccc(F)c1)NCCNCc1ccco1 | -5.047
COc1c(C2CCCN2C(=O)c2cccc(C(N)=O)c2)c(C)nn1C (stereo unspecified) | 8.718
Cc1ccc2nc(C)c(C)c(C(=O)NCCCn3cnnc3)c2c1 | -1.384
Cc1cccc(CC(=O)NCCCOC(C)C)c1 | 4.055
Cc1ccc2[nH]c(CN(C)Cc3ccccc3C(=O)O)nc2c1 | -3.287
CCCn1ncc(C(=O)N(C)Cc2cc(C3CC3)[nH]n2)c1C | 103.9
COCCc1ncc(-c2c(C#N)c(N)nc3c2CCc2[nH]ccc2-3)cn1 | -13.87
COc1ccc2c(c1)C(NCCc1ncc(C)s1)CCCO2 (stereo unspecified) | 17.43
COC(=O)N1CCc2ccc(NC(=O)c3cn(C)nn3)cc2C1 | 2.493

Compound | Percent Effect [%]
O=C(CN1CCCCCCC1=O)NCc1ccccn1 | 8.013
Cc1cc(C(=O)N2CCOC(c3ccc(Cl)c(Cl)c3)C2)[nH]n1 (stereo unspecified) | -12.35
CC(=O)N1CCCC2(CN(Cc3ccc(C)s3)CCO2)C1.O=C(O)C(F)(F)F (stereo unspecified) | 0.2205
COCC(=O)N1CCC(c2n[nH]c3nccnc23)CC1 | 142.1
CCCn1ncc(C(=O)NC2CCN(CC3CCCO3)CC2)c1C (stereo unspecified) | 2.131
COCC(=O)N1CCC2(C1)c1ccccc1S(=O)(=O)N2C (stereo unspecified) | 99.03
CC(C)CN1CCc2[nH]cnc2C12CCN(C(=O)c1cncn1C)CC2 | -0.9954
CCN(CCNCc1cccc(C#N)c1)C1CC1 | -10.23
CN(Cc1n[nH]c2c1CCC2)C(=O)c1cccc(CCC(C)(C)O)c1 | 10.18
O=C(Nc1cnccn1)[C@H]1CC[C@@H]2[C@@H](CCN2Cc2ccccn2)O1.O=C(O)C(F)(F)F | 79.42
Cc1noc(C)c1Cn1cc(I)cc(C)c1=O | 13.31
CCc1ccc(O)c(C(=O)NC2CCN(C(=O)OC)CC2)c1 | 2.941
c1cc(-c2c[nH]c([C@@H]3COCCN3Cc3csnn3)n2)ccn1 | 7.154
CC[C@H](C)Nc1ncc(-c2cccc(NC(=O)CNC)c2)cn1 | 114.1
CCn1cc(NC(=O)c2cccc(OCC(F)(F)F)n2)cn1 | 10.55
CN(C)c1ncc(-c2cc(C(=O)NCCC#N)n(CC3CC3)c2)cn1.O=C(O)C(F)(F)F | 101.1
CCSCCC(=O)Nc1ncn(Cc2ccccc2)n1 | -26.44
CCN(C(=O)CN(CC(N)=O)C(C)C)C1=CCCC1 | 4.298
Cc1cnn(CCNCc2ccc(OCc3csc(C)n3)cc2)c1 | -5.1
